# Measurements published in the supplement of paper PMC3334620.
# Over roughly 33,000 sequences, “E-score (-0.5 to 0.5)” has its median near -0.054; the highest 2% begin near 0.39. The list comes from a sample in which the highest values are over-represented; it also holds similar and randomly drawn sequences.
# Biological target: Ylr278c (UniProt Q05854)
# Assay: PBM E-score (8-mer binding enrichment) (E-score (-0.5 to 0.5)); higher = stronger / more preferred TF binding
# Settings: protein concentration: 200 nM; construct: GST-DNA-binding domain
# Description: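 Universal 'all 10-mer' protein binding microarrays (Agilent AMADID 015681) probed with GST-tagged S. cerevisiae TFs (full-length or DBD) made by in vitro transcription/translation (PURExpress), about 100-200 nM. Bound TF was detected with fluorescent anti-GST. Each ungapped 8-mer (which stands for itself and its reverse complement) is scored by the PBM enrichment score (E-score), a modified Wilcoxon-Mann-Whitney statistic from -0.5 to +0.5, computed with the Universal PBM Analysis Suite. Scale: above 0.35 generally sequence-specific binding.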
# UniProt Q05854, sequence (Q05854 whole entry): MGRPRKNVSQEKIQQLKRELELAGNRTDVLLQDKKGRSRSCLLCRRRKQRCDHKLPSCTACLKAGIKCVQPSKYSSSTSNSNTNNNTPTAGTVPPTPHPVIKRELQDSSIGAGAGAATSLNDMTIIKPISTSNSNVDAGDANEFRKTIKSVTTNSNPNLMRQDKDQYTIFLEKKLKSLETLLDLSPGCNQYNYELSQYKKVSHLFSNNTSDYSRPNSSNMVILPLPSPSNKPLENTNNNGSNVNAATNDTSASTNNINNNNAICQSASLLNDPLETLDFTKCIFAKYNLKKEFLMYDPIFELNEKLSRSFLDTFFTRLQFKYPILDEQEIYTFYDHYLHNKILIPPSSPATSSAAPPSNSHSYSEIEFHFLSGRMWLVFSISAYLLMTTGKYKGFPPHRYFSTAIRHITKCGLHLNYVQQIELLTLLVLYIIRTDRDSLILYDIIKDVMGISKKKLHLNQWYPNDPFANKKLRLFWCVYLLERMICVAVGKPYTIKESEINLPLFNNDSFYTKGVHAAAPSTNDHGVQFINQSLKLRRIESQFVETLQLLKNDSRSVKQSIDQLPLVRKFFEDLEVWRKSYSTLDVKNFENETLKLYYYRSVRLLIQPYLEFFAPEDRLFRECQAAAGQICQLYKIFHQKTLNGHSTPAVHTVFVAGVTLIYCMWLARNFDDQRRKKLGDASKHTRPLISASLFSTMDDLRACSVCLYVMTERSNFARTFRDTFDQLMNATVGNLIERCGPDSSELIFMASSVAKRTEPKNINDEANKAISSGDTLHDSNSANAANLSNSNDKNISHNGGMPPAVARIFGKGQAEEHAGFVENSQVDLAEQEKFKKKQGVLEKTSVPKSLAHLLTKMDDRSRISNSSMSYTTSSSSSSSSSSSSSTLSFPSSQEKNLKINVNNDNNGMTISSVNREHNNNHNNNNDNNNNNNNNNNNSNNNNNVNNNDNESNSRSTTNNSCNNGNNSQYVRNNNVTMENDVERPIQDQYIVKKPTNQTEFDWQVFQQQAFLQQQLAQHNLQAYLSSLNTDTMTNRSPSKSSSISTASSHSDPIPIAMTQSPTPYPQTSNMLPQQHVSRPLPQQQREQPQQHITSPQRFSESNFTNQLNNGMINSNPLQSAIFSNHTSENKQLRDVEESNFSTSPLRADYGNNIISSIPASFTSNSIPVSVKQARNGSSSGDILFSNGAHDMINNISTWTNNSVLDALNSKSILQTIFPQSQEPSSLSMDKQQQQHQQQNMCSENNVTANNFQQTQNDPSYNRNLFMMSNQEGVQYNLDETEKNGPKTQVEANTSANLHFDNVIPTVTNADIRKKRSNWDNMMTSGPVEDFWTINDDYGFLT
row,Sequence,PBM E-score
1,GGGAGAGA,-0.201
2,CCGCGGAG,0.449
3,GTTCGGCA,0.134
4,CAACTCGG,0.139
5,CGCCTCCG,0.398
6,ATCCGAAC,0.344
7,AACCCGGA,0.435
8,CCTCCGAG,0.426
9,GCCCCCGA,0.0674
10,ATCTCCGA,0.478
11,ACGACACC,0.0263
12,AGGATGTC,-0.0871
13,TATCCTGA,-0.121
14,AACTCCAA,-0.00212
15,CGAGATCA,0.013
16,AGGAGTTA,0.232
17,GGGAGCCA,-0.264
18,AAACCAGC,0.0107
19,ACCGAACA,0.0403
20,CGAGTACA,0.0348
21,AACCCGGC,0.313
22,ACGGCCGG,0.33
23,AATCCGCC,0.319
24,AGCGTGGC,-0.0918
25,AATCCGCA,0.316

row,Sequence,PBM E-score
1,ACTACTTA,-0.0798
2,GTCGGAGA,0.444
3,GATCCGGC,0.407
4,AATCCCGT,0.346
5,AATCGGAT,0.384
6,AGTTCCGC,0.383
7,CGGAGTTC,0.494
8,GCGTATAC,-0.00732
9,AAAGCCTT,-0.162
10,GTCGGGAA,0.201
11,AAAGCCTA,-0.184
12,CCACCGAC,0.0976
13,AAACCGGT,0.204
14,CTACTTTC,-0.0554
15,AACGCGGA,0.397
16,AATCGAGA,-0.115
17,CAGCCACC,0.0671
18,AGCGGACC,0.252
19,ATGCCGAC,0.318
20,GTTTCGCA,-0.0936
21,AGGATTTC,0.0497
22,AGGAGTTC,0.109
23,GTCCGCAA,0.334
24,GGCCGCAC,0.23
25,CGTCTATC,0.0841

row,Sequence,PBM E-score
1,CCCATAAG,0.0166
2,CCGGAACC,0.402
3,TAGCCATA,-0.329
4,CATTCCGA,0.391
5,AGTGCGTA,-0.0325
6,AGTCAGCG,0.0403
7,TACCGGTA,0.246
8,ATGCCGGG,0.336
9,GCCCGGGA,0.341
10,ATTAACCG,0.322
11,CTTTCGTA,-0.173
12,ACCGGTAA,0.297
13,ACCGCCCA,0.154
14,GTCACGAA,-0.0546
15,CGTAGAAC,-0.0134
16,GCCGCGCA,0.21
17,AGAAGAGG,-0.194
18,AATATCCC,0.211
19,CCGCCGTC,0.218
20,ACCGGAAG,0.388
21,ATGCCGGA,0.456
22,CTAAAGAC,-0.12
23,CTCAGAAA,-0.257
24,CTCGGAAA,0.374
25,ATCTCCCA,0.0776

row,Sequence,PBM E-score
1,TACCCGAA,0.0727
2,AGTCCGAG,0.43
3,CACCAAAC,-0.119
4,GGTCCGCA,0.278
5,GGTCCGAA,0.439
6,CCTTCGGA,0.424
7,CAATGCCG,0.365
8,AAGACGCA,-0.074
9,AGTTGCCG,0.171
10,ATCCGATA,0.399
11,CCGCTCCC,0.191
12,GGGAATTA,0.143
13,CACCGGGA,0.352
14,CAGGAGAG,-0.205
15,ACGGAGAT,0.465
16,AGCTAGTA,-0.114
17,AACGGAGA,0.393
18,GAGTCTCC,0.291
19,AAAGAGTG,-0.158
20,CCGGACAG,0.357
21,TAGGACAA,-0.233
22,ACGCTCTG,-0.251
23,GGATTTTA,0.283
24,CAGTATCG,0.0195
25,AACGGAAA,0.374

row,Sequence,PBM E-score
1,CATCTCCC,0.216
2,AATCCTGG,-0.0892
3,AACATGAC,-0.0624
4,ACGGCGGA,0.37
5,ACTACGCT,-0.0389
6,CGTGAGTC,-0.141
7,CTCGGACA,0.435
8,CTGATTTC,-0.0243
9,TACTCCTA,-0.187
10,CGGACGGC,0.313
11,ATATTCCC,0.277
12,AGCGGACA,0.294
13,GGGAGCAC,0.0245
14,CCGGATCC,0.42
15,CCGACGCG,0.394
16,ATCCCGTA,0.158
17,CCGGGACC,0.408
18,CGGAAATC,0.41
19,GACCCCGC,0.247
20,ACCTCTTA,0.176
21,AATGTCCG,0.458
22,ATACCTTG,-0.236
23,AAAGAAGA,-0.0104
24,ACCTAGCT,-0.1
25,GCGGACAA,0.398

row,Sequence,PBM E-score
1,CAGCGGAC,0.257
2,CTGTCCGC,0.14
3,ACAATGGT,-0.255
4,GTCCGGTA,0.366
5,GAGCCTCA,-0.171
6,GACCTAAC,0.0677
7,CAGTCGAA,-0.212
8,AGACACCT,-0.185
9,GAAGTTAC,0.0322
10,CACTCCCA,-0.106
11,AATTCTCT,-0.113
12,ACGGAGCC,0.385
13,GCCGACGA,0.248
14,CCCGGGAC,0.394
15,CGGCGGAA,0.438
16,GGGCGTTA,-0.101
17,AGAGATGC,-0.0846
18,TACGCGGA,0.309
19,CCCTCCGC,0.259
20,AGTCGGAC,0.366
21,AGAGTTGG,-0.115
22,CAGGAGTC,0.055
23,CTGGAGTC,-0.0908
24,CTGAACTC,-0.141
25,CGACGGAG,0.421

row,Sequence,PBM E-score
1,GGGATGCA,-0.0857
2,ACTAGCTC,-0.157
3,GCTCCCGA,0.0641
4,CGGAGCCG,0.427
5,GGAATTCA,0.183
6,AGAACTCC,0.276
7,ACTACTAG,-0.0129
8,AAGGCACA,-0.231
9,TACAGTGA,-0.253
10,AGCAAGAC,-0.0712
11,GCGGGGTA,0.323
12,CCACAATC,0.0776
13,CTCGTTCC,0.165
14,CTATAGAC,-0.167
15,GCCAGTTA,-0.0644
16,AGGGTTAG,-0.249
17,CTCCGAGC,0.439
18,AAGCTCCG,0.477
19,AACTTATA,0.0873
20,ACCTCCGG,0.47
21,CTCGGAGC,0.431
22,AGGAACAG,-0.279
